Rows were chosen to be rich in hits. Some 22% of all compounds tested hit in one or more screens of this group.
CYP2C19 inhib = blockers of cytochrome P450 2C19 activity – biochemical, luminescence, ADME assay, primary screen. CYP2C19 Supersomes, luciferin-H EGE luminescence, 30 min. inhibition, % at 5 µM. actives 21% (n = 96,000);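 active = CYP2C19 inhibition above a set limit at 5 µM in the primary screen, cut at about 50% in these data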;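 also: plate controls were negative control wells for no effect and 2.5 mM tranylcypromine positive control for full effect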
CYP2C9 activ = human CYP2C9 activators, primary screen, biochemical, luminescence | Cytochrome P450 2C9 (Homo sapiens), P11712 | recombinant CYP2C9, luciferin-H conversion; hits give high values; factor 1 = untreated enzyme, 0 = blocked | activation factor at 5 µM | actives 1.4% (n = 96,000) | AID 1024, 2008;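 active = activation factor of 2 or more for CYP2C9 at a 5 µM dose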;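 also: 0 = sulfaphenazole-blocked wells and 1 = vehicle-only wells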
Target sequence (P11712 whole entry, looked up): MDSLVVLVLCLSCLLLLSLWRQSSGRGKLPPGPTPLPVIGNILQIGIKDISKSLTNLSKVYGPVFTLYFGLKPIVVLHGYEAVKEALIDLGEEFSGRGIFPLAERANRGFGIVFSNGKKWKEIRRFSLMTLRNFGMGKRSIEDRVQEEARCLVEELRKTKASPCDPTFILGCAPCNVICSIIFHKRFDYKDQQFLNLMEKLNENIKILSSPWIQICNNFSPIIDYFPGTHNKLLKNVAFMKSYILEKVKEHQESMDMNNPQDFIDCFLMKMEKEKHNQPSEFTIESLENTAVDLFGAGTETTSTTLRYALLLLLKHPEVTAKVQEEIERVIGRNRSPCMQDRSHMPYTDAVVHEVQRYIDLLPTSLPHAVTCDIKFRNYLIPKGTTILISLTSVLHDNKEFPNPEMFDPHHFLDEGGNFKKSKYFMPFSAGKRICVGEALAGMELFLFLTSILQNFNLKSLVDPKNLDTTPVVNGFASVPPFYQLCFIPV
CYP2C9 inhib = blockers of cytochrome P450 2C9 activity – biochemical, luminescence, ADME assay, primary screen. P11712. CYP2C9 Supersomes, luciferin-H conversion. inhibition, % at 5 µM. actives 20% (n = 96,000);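 active = blocking of liver enzyme CYP2C9 beyond about 50% at 5 µM, limit read from the data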
Measles CPE = compounds protecting cells from measles virus cytopathic effect, primary screen, measles RdRp inhibitor project, single point, MLSMR library, absorbance | protection (pct of control), % at 4 µM | AID 841, 2007 | actives 1.5% (n = 140,000) | Measles virus-infected cells, CPE protection; in the data active = protection mostly above about 24%, no sharp cut-off; inactive = mostly below about 26%
CYP2C19 act = human CYP2C19 activators, primary screen, biochemical, luminescence | Cytochrome P450 2C19 (Homo sapiens), P33261 | AID 1025, 2008 | recombinant CYP2C19, luciferin-H EGE luminescence; hits give high values; 0 = fully inhibited enzyme, 1 = untreated enzyme | 96,000 tested, under 10 active | activation factor at 5 µM;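 active = activation factor of at least 2 at 5 µM in the primary screen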;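 also: 0 = wells with 2.5 mM tranylcypromine and 1 = vehicle-only wells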
The depositor's hits bear a star; / = no result shown; + = active, no number.

SMILES	CYP2C19 inhib	CYP2C9 activ	CYP2C9 inhib	Measles CPE	CYP2C19 act
COc1ccccc1CNc1cc(CSc2ccc(Cl)cc2)nc(C)n1	91*	0.1	94*	0	0.1
Cc1ccc(C)c(NC(=O)CNS(=O)(=O)c2ccccc2)c1	79*	2.1*	-105	4	0.2
Cc1cccc(NC(=S)NCCC(C)C)c1	/	/	/	4	/
CCC1(c2ccccc2)NC(=O)N(CC(=O)Nc2ccc3c(c2)OCO3)C1=O (configuration not stated)	-3	0.8	20	1	1
CC(C)CCn1c(N)c(S(=O)(=O)c2cccs2)c2nc3ccccc3nc21	39	0.2	85*	4	0.6
CC(C)C(=O)NC(C)C(c1cccs1)N1CCOCC1 (configuration not stated)	4	0.8	19	15	1
Cc1ccccc1CSc1nc(-c2ccccc2)cc(=O)[nH]1	/	/	/	21	/
Cc1sc(NC(=O)CSc2nnc(-c3ccc(F)cc3)o2)c(C#N)c1C	70*	0.3	72*	27	0.3
Cc1ccccc1-n1nnnc1-c1ccccc1	70*	0.7	27	14	0.3
Brc1ccc(-c2nnc3n2CCCCC3)cc1	22	1	-3	10	0.8
COc1cccc(-c2nn(C)c3sc(C(=O)Nc4ccc5c(c4)OCCO5)cc23)c1	14	0.5	49	19	0.9
CCOC(=O)C1CCN(C(=O)Cn2cc(C(=O)c3ccco3)c3ccccc32)CC1	3	1	0	7	1
Cc1ccccc1NC(=O)c1cc(S(=O)(=O)N2CCCCC2)cs1	34	0.5	51*	7	0.7
CC(=O)n1c2c(c3ccccc31)OC(N)=C(C#N)C2c1ccc(C(C)C)cc1 (configuration not stated)	39	0.3	72*	5	0.6
C=CCNc1oc(-c2ccc(OC)cc2)nc1C#N	49	0.7	31	3	0.5
CCCCNC(c1ccccc1)c1ccncc1 (configuration not stated)	70*	0.6	45	1	0.3
COC(=O)c1ccc(NC(=O)CN(c2ccc3c(c2)OCO3)S(C)(=O)=O)cc1	/	/	/	26	/
O=C(CSc1nnc(-c2n[nH]c3ccccc23)n1-c1ccccc1)Nc1ccccc1Cl	/	/	/	0	/
O=C(C1CCCN1S(=O)(=O)c1cccc2cccnc12)N1CCc2ccccc21 (configuration not stated)	70*	0.4	62*	14	0.3
CC1CN(S(=O)(=O)c2ccc(C(=O)Nc3ccc(S(=O)(=O)Nc4ncccn4)cc3)cc2)CC(C)O1 (configuration not stated)	/	/	/	5	/
Cc1ccc(NC(=O)N2CCc3ccccc32)cc1	/	/	/	8	/
N#CC1=C(N)OC2=C(CC/C2=C\c2ccccc2)C1c1ccccc1 (configuration not stated)	26	0.3	70*	2	0.7
O=C1CCCCC1S(=O)(=O)c1ccccc1 (configuration not stated)	/	/	/	5	/
COc1ccc(S(=O)(=O)N(CCCN2CCCC2=O)Cc2cc3c(C)cc(C)cc3[nH]c2=O)cc1	65*	0.1	94*	3	0.3
COc1cc(C(=O)Nc2ccc(S(=O)(=O)N3CCc4ccccc43)cc2)cc(OC)c1OC	50	0.1	91*	3	0.5
SMILES	CYP2C19 inhib	CYP2C9 activ	CYP2C9 inhib	Measles CPE	CYP2C19 act
CCC(=O)NS(=O)(=O)c1cccnc1Nc1ccc(Cl)cc1	18	0	96*	24	0.8
Cc1cccc(NC(=O)c2ccccc2OCC(=O)c2ccccc2)c1	58*	0.3	73*	2	0.4
COc1ccc(OCCC(=O)N2CCCCC2)cc1	85*	0.9	14	10	0.1
CCn1c(CSc2nc3ccccc3s2)n[nH]c1=S	73*	0.6	39	42	0.3
Cc1nn(-c2ccccc2)c(N2CCCCC2)c1/C=N/O	4	1	0	54*	1
Cc1ccc2[nH]c(O)c(N=NC(=O)C3CC3c3ccccc3)c2c1Br (configuration not stated)	/	/	/	19	/
C[n+]1cccc(CNC(=O)/C=N/O)c1	-3	0.9	7	+	1
CCOc1ccc(S(=O)(=O)N2CCCCC2)c2ccccc12	45	1.5	-49	15	0.5
Cc1noc(C)c1S(=O)(=O)N1CCC(C(=O)N2CCN(C3CCCC3)CC2)CC1	12	0.9	10	43*	0.9
CCOC(=O)c1sc(N(Cc2ccccc2)C(=O)CSc2nnc(C3CC3)n2N)nc1C	62*	0	99*	23	0.4
Cc1[nH]c2ccc(F)cc2c(=O)c1SC(F)(F)C(F)C(F)(F)F (configuration not stated)	80*	0.4	56*	3	0.2
COc1ccc(C)cc1NC(=O)CN(c1ccccc1F)S(C)(=O)=O	36	0.5	52*	4	0.6
COC(=O)c1[nH]c2ccc(C)cc2c1NC(=O)CCN1CCN(C2CCCCC2)CC1	5	1.1	-7	13	0.9
C=CCn1c(SCc2csc(C)n2)nc2sc3c(c2c1=O)CCCCC3	45	0.1	88*	14	0.5
Cc1ccc(S(=O)(=O)Nc2nc(C)c(NC(=O)Nc3ccc(Cl)cc3Cl)s2)cc1	4	0.4	61*	19	1
C=CCc1cccc(/C=N/NC(=O)C(C)Nc2ccc(C)cc2)c1O (configuration not stated)	/	/	/	14	/
O=C(C1CCCN1S(=O)(=O)c1ccc(Cl)c(Cl)c1)N1CCOCC1 (configuration not stated)	-1	1.6	-62	5	1
CC1=NN(C(=O)c2ccc(Br)cc2)C(O)(C(F)(F)OC(F)(F)F)C1 (configuration not stated)	53*	0.8	24	16	0.5
CCOc1cccc(-c2nnc3sc(COc4ccccc4)nn23)c1	-5	1	5	1	1.1
CCOC(=O)CSc1nnc(CNc2ccc(Cl)cc2)n1-c1ccccc1	49	0.6	38	29	0.5
CC(=O)Nc1ccc(S(=O)(=O)NCCSCc2c(Cl)cccc2Cl)cc1	73*	0.2	77*	19	0.3
CCCc1cc2c(cc1NC(=O)c1ccc(Br)cc1)OCO2	87*	0.9	11	7	0.1
CCCC1(C(=O)OCC)NC(c2ccc(OC)cc2OC)C2C(=O)N(c3ccc4c(c3)OCCO4)C(=O)C21 (configuration not stated)	/	/	/	7	/
CCOC(=O)C1CCN(C(=O)c2ccc(Br)o2)CC1	82*	0.3	70*	7	0.2
CCSc1nnc(NC(=O)C(CC)Oc2ccccc2)s1 (configuration not stated)	34	0.2	80*	19	0.7

High-throughput results from PubChem BioAssay.
